Here are results for 10 compounds from PubChem BioAssay (NCATS).

Unmarked numbers belong to inactive results. Inconclusive results are not listed. Activity calls are given as the source filed them. Unless noted, calls come from the whole dose curve; as a rule, active = well fitted curve in the direction sought with a large enough effect; inconclusive = small, poorly fitted or top-dose-only effect, or another doubt; inactive = no such curve, though single readings can be large; an effect the other way counts as inactive or inconclusive. Bounds are passed on as bounds.

Experiment [1] is described as follows: Cell Viability - HepG2 (AID 433; calls by dose curve;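 note: potency is the fitted concentration of half-maximal effect; potency for ATP loss meaning cytotoxicity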). The note with it: qHTS. A digest of the protocol: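 Cytotoxicity is scored as loss of intracellular ATP in HepG2 cells exposed to compounds for 40 h. Concentration-response curves, normalized to DMSO and 100 uM tamoxifen, give AC50 values.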
On the technique in general: In qHTS, concentration-response curves come from the screen itself.

Experiment [2] in a line: Cellular Toxicity (caspase-3) SHSY5Y (AID 657). The note with it: SH-SY5Y caspase-3 activation; series mostly up to 91.7 µM. A digest of the protocol: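 Cells plated and incubated 5 h at 37 °C, dosed over a concentration range, incubated 16 h, then given Caspase-Glo 3/7 reagent for 1 h at room temperature before luminescence reading. Staurosporine (10 uM) defined full stimulation.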

A short description of experiment [3]: MultiTox-Fluor Cytotoxicity Assay - LYMP1-003 - Dead Cells (AID 961). Note: nearly all actives have a fitted effect of over 70% in size. Note: potency is the fitted concentration of half-maximal effect. Particulars: LYMP1-003 lymphoblastoid cells, dead-cell protease fluorescence; series mostly up to 92.2 µM. A digest of the protocol:
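LYMP1-003 human lymphoblastoid cells (2500/well) exposed to compound 16 h at 37 C in complete medium; dead-cell protease read with bis-AAF-R110 fluorescence (Ex/Em 485/520) after 60 min at room temperature. Normalized to DMSO and 15 uM tetraoctylammonium bromide; AC50 from Hill fit.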

Experiment [4] can be described thus: Cell Viability - LYMP2-009 (AID 968).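 Note: cells exposed to compound for 24 h at 37 °C; nearly all actives have a fitted effect of over 55% in size.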 Note: potency is the fitted concentration of half-maximal effect. Particulars: LYMP2-009 lymphoblastoid cell viability; series mostly up to 92.2 µM.
Experiment [5] is described as follows: Cell Viability - LYMP2-017 (AID 972).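 Note: cells exposed to compound for 24 hours at 37 °C; nearly all actives have a fitted effect of over 55% in size.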 Note: potency is the fitted concentration of half-maximal effect. Particulars: LYMP2-017 lymphoblastoid cell viability; series mostly up to 92.2 µM. Summed up: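 Steps: plate 2500 lymphoblastoid cells per well; incubate 5 hr at 37 C; add compound across a concentration series and incubate 24 hr at 37 C; add CellTiter-Glo and read luminescence after 30 min at room temperature; fit Hill curves for AC50.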

A short description of experiment [6]: Cell Viability - LYMP2-021 (AID 974).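 Note: compound exposure lasts 24 hours at 37 °C; nearly all actives have a fitted effect of over 55% in size.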 Note: potency is the fitted concentration of half-maximal effect. The note with it: LYMP2-021 lymphoblastoid cells viability; series mostly up to 92.2 µM. Summed up: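 Concentration-response cytotoxicity in a human lymphoblastoid line: 24 hr treatment at 37 C in complete culture medium, tetraoctylammonium bromide as positive control, luminescent ATP quantitation as viability measure.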

Experiment [7] is described as follows: Cell Viability - LYMP2-025 (AID 976).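 Note: cells exposed to compound for 24 h at 37 °C.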 Note: potency is the fitted concentration of half-maximal effect. The note with it: LYMP2-025 lymphoblastoid cell viability; series mostly up to 92.2 µM. Summed up:
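In qHTS format, LYMP2-025 lymphoblastoid cells in complete culture medium received compound for 24 hr; ATP-based CellTiter-Glo signal gave viability, with AC50 derived by Hill equation.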

The nature of experiment [8]: Cell Viability - LYMP2-007 (AID 979).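 Note: cells exposed to compound for 24 h before reading; nearly all actives have a fitted effect of over 60% in size.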 Note: potency is the fitted concentration of half-maximal effect. The note with it: LYMP2-007 lymphoblastoid cell viability; series mostly up to 92.2 µM. A digest of the protocol:
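Acute toxicity is scored as a concentration-dependent fall in intracellular ATP in human lymphoblastoid cells treated 24 hr at 37 C, measured by luciferase luminescence; Hill-equation modelling yields AC50.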

The nature of experiment [9]: Cell Viability - LYMP2-012 (AID 982).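 Note: cellular ATP by luciferase luminescence where a drop means cytotoxicity; cells exposed to compound for one day before reading; nearly all actives have a fitted effect of over 55% in size.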 Note: potency is the fitted concentration of half-maximal effect. Particulars: LYMP2-012 lymphoblastoid cell viability qHTS; series mostly up to 92.2 µM.
A short description of experiment [10]: Cell Viability - LYMP2-020 (AID 986). Note: potency is the fitted concentration of half-maximal effect. The note with it: series mostly up to 92.2 µM. Summed up: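 Acute cytotoxicity in a human lymphoblastoid line is scored as a concentration-dependent fall in cellular ATP after 24 hr at 37 C in complete medium. The positive control is tetraoctylammonium bromide, and potency is given as Hill-fit AC50.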
Experiment [11] has as its target Voltage-gated inwardly rectifying potassium channel KCNH2 (Homo sapiens) (UniProt Q12809). Briefly: qHTS Assay for Small Molecule Inhibitors of the Human hERG Channel Activity (AID 588834).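 Note: lower thallium flux fluorescence means stronger hERG block; nearly all actives have a fitted effect of over 50% in size.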 Note: potency is the fitted concentration of half-maximal effect. The note with it: U2OS BacMam hERG, FluxOR thallium flux fluorescence; series mostly up to 92.2 µM. A digest of the protocol: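 Measured: FluxOR fluorescence after thallium stimulation in U2OS cells transduced with hERG by baculovirus. Compounds pre-incubated around 10 min; medium Opti-MEM with 2% FCS. AC50 from Hill equation.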

Experiment [12] can be described thus: qHTS assay for small molecule disruptors of the mitochondrial membrane potential - 5 hr assay (AID 651755; calls by dose curve; note: nearly all actives have a fitted effect of over 40% in size; note: potency is the fitted concentration of half-maximal effect). Particulars: JC-1-type ratio dye; series mostly up to 92.2 µM. A digest of the protocol: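 HepG2 cells, attached overnight at 37C, were exposed to compound or DMSO for 5 hr at 37C, 5% CO2. Mito-MPS dye was then added for 30 min, and fluorescence read at 490/535 nm (monomers) and 540/590 nm (aggregates).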

Experiment [13] in a line: qHTS assay for small molecule antagonists of the retinoid-related orphan receptor gamma (ROR-gamma) signaling pathway - cell viability counter screen (AID 720652; active = well fitted curve in the direction sought with a large enough effect in the repeat runs; an effect the other way counts as inactive or inconclusive;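 note: compound exposure lasted 16 hr before ATP read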; note: potency is the fitted concentration of half-maximal effect). The note with it: RORgamma reporter cell line viability counter screen; series mostly up to 92.2 µM. A digest of the protocol: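 Cytotoxicity is quantified via intracellular ATP (CellTiter-Glo luminescence) in doxycycline-induced CHO ROR response element-luciferase reporter cells treated with compound for 16 hr at 37 C, 5% CO2.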

Sequence of Voltage-gated inwardly rectifying potassium channel KCNH2 (Homo sapiens) (Q12809 whole entry, looked up): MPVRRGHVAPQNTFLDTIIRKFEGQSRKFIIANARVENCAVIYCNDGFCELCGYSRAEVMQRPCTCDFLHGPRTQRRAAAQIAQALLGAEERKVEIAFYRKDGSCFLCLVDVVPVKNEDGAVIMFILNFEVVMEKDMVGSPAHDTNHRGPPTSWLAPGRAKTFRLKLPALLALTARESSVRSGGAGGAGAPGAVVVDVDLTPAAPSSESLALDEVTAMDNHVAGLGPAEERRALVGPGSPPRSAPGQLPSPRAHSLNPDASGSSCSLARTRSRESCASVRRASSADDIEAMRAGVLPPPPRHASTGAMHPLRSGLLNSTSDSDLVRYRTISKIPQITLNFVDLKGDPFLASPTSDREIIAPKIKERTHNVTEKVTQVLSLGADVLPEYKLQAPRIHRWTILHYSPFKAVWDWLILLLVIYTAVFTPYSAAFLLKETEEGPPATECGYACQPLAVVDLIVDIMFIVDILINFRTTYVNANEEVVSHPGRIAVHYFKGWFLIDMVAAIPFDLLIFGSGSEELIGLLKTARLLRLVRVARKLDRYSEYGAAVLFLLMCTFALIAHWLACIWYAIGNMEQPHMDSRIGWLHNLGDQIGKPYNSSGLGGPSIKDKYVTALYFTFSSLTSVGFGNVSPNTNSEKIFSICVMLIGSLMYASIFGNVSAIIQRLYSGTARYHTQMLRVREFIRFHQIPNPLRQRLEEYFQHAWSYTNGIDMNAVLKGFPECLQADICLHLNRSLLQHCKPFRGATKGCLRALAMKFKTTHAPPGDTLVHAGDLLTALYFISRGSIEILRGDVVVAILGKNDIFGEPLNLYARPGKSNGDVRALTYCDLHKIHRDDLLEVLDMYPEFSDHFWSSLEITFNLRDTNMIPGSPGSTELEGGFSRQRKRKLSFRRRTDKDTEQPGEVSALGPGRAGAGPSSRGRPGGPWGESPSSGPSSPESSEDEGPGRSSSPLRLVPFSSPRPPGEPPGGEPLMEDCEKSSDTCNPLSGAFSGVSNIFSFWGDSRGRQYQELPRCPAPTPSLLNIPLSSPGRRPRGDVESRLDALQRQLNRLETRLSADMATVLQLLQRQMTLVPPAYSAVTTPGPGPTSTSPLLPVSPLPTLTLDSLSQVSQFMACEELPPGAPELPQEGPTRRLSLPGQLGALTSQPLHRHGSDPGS

Turning to `Cc1ccc(O)cc1C`, the Potency in [1] is over 92 µM.

Turning to `OC(c1ccc(Cl)cc1)(c1ccc(Cl)cc1)C(Cl)(Cl)Cl`, the Potency result in [2], in [3], in [4], in experiment [5], in experiment [6] and in experiment [7] was “inactive” in each case. Also, the Potency entry in experiment [8], in experiment [9], in experiment [10] and in [12] was “inactive” throughout. Besides, the Potency in experiment [11] was 39.8 µM (active).

Consider `[CH3][Hg][Cl]`, for which the Potency in experiment [1] is 31.7 µM (active); in experiment [4], 5.01 µM (active); in [5], 3.16 µM (active); in experiment [6] it was 3.16 µM (active); in experiment [7] it was 7.94 µM (active); in experiment [8], 3.98 µM (active). The Potency in experiment [9] is 3.16 µM (active); in experiment [10] it was 2.51 µM (active); in [11], 25.1 µM (active); in experiment [12], 66.8 µM (active); in [13], 10.6 µM (active).

`c1ccc2cc3c(cc2c1)-c1cccc2cccc-3c12`: the Potency is over 92 µM in [1] and 6.68 µM (active) in experiment [12]. The Potency result in experiment [2], in experiment [3], in experiment [4], in experiment [5], in [6] and in [7] was “inactive” each time. Further, the Potency entry in [8], in experiment [9], in experiment [10], in experiment [11] and in [13] was “inactive” in each case.

Take `Oc1c(Br)c(Br)c(Br)c(Br)c1Br`: the results for the Potency in experiment [1] and in experiment [12] were over 92 µM and 33.5 µM (active), respectively. Moreover, the Potency entry in [2], in experiment [3], in [4], in experiment [5], in [6] and in experiment [7] was “inactive” in each case. Moreover, the Potency result in [9], in [10], in [11] and in experiment [13] was “inactive” throughout.

For the compound `[Cd+2].[Cl-].[Cl-]`, the Potency entry in experiment [2] and in experiment [12] was “inactive” each time. Besides, the Potency in [8] was 39.8 µM (active); in experiment [13], 21.1 µM (active).

With `C[C@@H]1CC[C@@]2(OC1)O[C@H]1[C@@H](O)[C@H]3[C@@H]4CC[C@H]5C[C@@H](O[C@@H]6O[C@H](CO)[C@H](O[C@@H]7O[C@H](CO)[C@@H](O)[C@H](O[C@@H]8OC[C@@H](O)[C@H](O)[C@H]8O)[C@H]7O[C@@H]7O[C@H](CO)[C@@H](O)[C@H](O[C@@H]8O[C@H](CO)[C@@H](O)[C@H](O)[C@H]8O)[C@H]7O)[C@H](O)[C@H]6O)[C@H](O)C[C@]5(C)[C@H]4CC[C@]3(C)[C@H]1[C@@H]2C`, the Potency in experiment [1] was 11.9 µM (active); in experiment [3], 10 µM (active); in experiment [4] it was 12.6 µM (active); in [5], 25.1 µM (active); in experiment [6] it was 15.8 µM (active); in experiment [7], 25.1 µM (active). Further, the Potency in [8] was 25.1 µM (active); in experiment [9] it was 15.8 µM (active); in [10], 12.6 µM (active); in [11], 25.1 µM (active); in experiment [12], 26.6 µM (active); in experiment [13] it was 11.9 µM (active). In addition, in [2], the Potency result is “inactive”.

With `N#CC(Cl)Cl`, the Potency result in [2], in [3], in experiment [11] and in experiment [12] was “inactive” in each case. In addition, the Potency in experiment [4] was 15.8 µM (active); in experiment [5] it was 39.8 µM (active); in experiment [6], 25.1 µM (active); in experiment [7], 39.8 µM (active); in [8] it was 20 µM (active); in experiment [10], 10 µM (active). In addition, in [13], the Potency is 21.1 µM (active).

For the compound `C(=NC1CCCCC1)=NC1CCCCC1`, the Potency in experiment [1] was 3.31 µM (active). For the same compound, the Potency entry in [2], in experiment [3] and in [12] was “inactive” each time.

Turning to `COP(=O)(OC)O/C(=C\Cl)c1cc(Cl)c(Cl)cc1Cl`, the values for the Potency in [1] and in experiment [9] were over 92 µM and 50.1 µM (active), respectively. Also, the Potency entry in experiment [3], in experiment [4], in experiment [7], in experiment [10], in experiment [11] and in [13] was “inactive” each time.
